From PubChem BioAssay AID687041 (Broad Institute, 2013)
Potency and affinity values are given separately. Unmarked numbers belong to inactive results.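 How the source made its calls: active means compounds lowering miR-122 whose fitted half-maximal concentration is at most twice the top tested dose; inconclusive means flat fit with moderate reduction, or poor fit quality; inactive means the rest.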

Experiment: endogenous miR-122 level reduction, dose response, orthogonal assay for miR-122 inhibitor project, cell-based, Huh7, RT-qPCR, dry powder (AID 687041)
Settings: Huh7 miR-122 level, 48 h; series mostly up to 35 µM; relative miR-122 level (fraction of control): at the top concentration

Structure (SMILES) | relative miR-122 level (fraction of control)
Cc1cc(Cl)c(Cl)cc1S(=O)(=O)NCCCn1ccnc1 | 0.911
COc1ccc(S(=O)(=O)Nc2ccc(OC(F)F)cc2)c2cccnc12 | 1.16
Cc1cc(C)c(S(=O)(=O)NC(C)C)c(C)c1-n1cnnn1 | 1.17
O=S(=O)(c1ccc2c(c1)CCCN2)N1CCC[C@@H]2CCCC[C@H]21 | 0.549
CCOc1ccc(C)cc1S(=O)(=O)NC1CCCCC1 | 0.698
COc1cc(C)c(C(C)C)cc1S(=O)(=O)n1cnc(C)c1 | 0.792
Cc1cc(C)c(S(=O)(=O)NC2CC3CCC2C3)c(C)c1 (stereo not given) | 0.851
Cc1ccc(C)c(S(=O)(=O)Nc2ccc(-n3cnnn3)cc2)c1 | 0.901
COc1ccc(S(=O)(=O)NCCN2CCOCC2)c2ccccc12 | 0.954
CCOc1cc(C)c(S(=O)(=O)NC2CCCCC2)cc1C | 0.676
COc1ccc(C(C)(C)C)cc1S(=O)(=O)NCC1CCCO1 (stereo not given) | 0.947
Cc1cccc(NS(=O)(=O)c2cc3c(cc2C)NC(=O)CO3)c1 | 0.95
CCCCNS(=O)(=O)c1ccc2nc(-c3cccnc3)cc(C(=O)NC(C)CC)c2c1 (stereo not given) | 0.978
Cc1cc(C(C)(C)C)cc(S(=O)(=O)NCCO)c1C | 1.22
CCN(CC)C(=O)CN(c1cc2c(cc1OC)oc1ccccc12)S(=O)(=O)c1ccccc1 | 0.384
CCOc1ccccc1N1CCN(C(=O)c2cccc(-c3ccc(O)cc3)c2)CC1 | 0.555
Nc1c(S(=O)(=O)c2cccs2)c2nc3ccccc3nc2n1Cc1ccccc1 | 0.7
O=C(Nc1ccc2ccccc2c1)c1ccc(Cl)cc1Cl | 2.03
Cc1cc(C)c(C)c(S(=O)(=O)NC2CCCCC2)c1C | 0.685
Cc1ccc(C)c(S(=O)(=O)Nc2ccc3cn[nH]c3c2)c1 | 0.908
CN1C(=O)c2cccc3c(S(=O)(=O)NCCc4ccccc4)ccc1c23 | 0.827
O=S(=O)(Nc1cccc2[nH]ncc12)c1ccc(F)c2ncccc12 | 0.846
Cc1ccc(C(C)C)cc1S(=O)(=O)Nc1cccnc1 | 1.21
COc1cccc(N2CCN(C(=O)c3oc4ccccc4c3NC(=O)CCc3cc(OC)no3)CC2)c1 | 0.682
O=C(Nc1ccc(N2CCOCC2)c(S(=O)(=O)Nc2cc(Cl)ccc2Cl)c1)c1cccnc1 | 1.07
COc1ccc(C)cc1NS(=O)(=O)c1ccc2c(c1)N(C)CCO2 | 0.687
Cc1ccc(NS(=O)(=O)c2cc(C(=O)NCc3ccccn3)ccc2Cl)cc1C | 0.985
Cc1ccc(C(=O)C2Oc3ccccc3C3CC(c4ccc(C)cc4)=NN23)cc1 (stereo not given) | 0.992
Cc1cc(S(=O)(=O)NC2CCCCC2)c(C)s1 | 1.16
COC(=O)c1cc(S(=O)(=O)Nc2cc(OC)cc(OC)c2)cn1C | 0.972
